Data on 53 compounds can be found in ChEMBL document CHEMBL4513216, “Probing the Open Global Health Chemical Diversity Library for Multistage-Active Starting Points for Next-Generation Antimalarials” (ACS Infect Dis, 2020).

Structures are written as SMILES. Hit rate of the full screen: of about 69,000 compounds, about 8,600 (12%) showed an effect of 50% or more. The entries come from a sample that favours strong results as a whole.

The test concerns Plasmodium berghei. As to the kind of experiment: Screen against P. berghei liver stage (PbLuc), transformed with Luciferase, at 10uM. The following applies: tested at 10 uM. Format: functional, HepG2.
As to `Cc1noc(C)c1CN1C[C@H](OCC(=O)N(C)C)[C@H]2COC[C@H]21`, the INHIBITION was found to be 15.3%.
With `CC1CCCCN1C(=O)Cn1cnc(C#N)n1` (stereo not drawn), the INHIBITION was 69.3%.
With `CC(C)n1cnnc1CN(C)C(=O)c1ccccc1N1CCOCC1`, the INHIBITION was found to be 7.92%.
For the compound `CN(Cc1ccsc1)C(=O)Nc1ccc(S(C)(=O)=O)cc1`, the INHIBITION was found to be 31.8%.
On to `NC1CC(C(F)(F)F)=NC=C1c1ccccc1` (stereo not drawn), for which the INHIBITION is reported as 4.08%.
Regarding `COc1cccc(C2CC(=O)Nc3nc(N4CCOCC4)sc32)c1OC` (stereo not drawn), the INHIBITION was determined as 13.4%.
Consider `CC(C)(C)c1cn(CC2CCCN(c3cnc4ccccc4n3)C2)nn1` (stereo not drawn), for which the INHIBITION turned out to be 89.6%.
In the case of `O=C(COc1ccccc1F)NCCC(O)c1ccoc1` (stereo not drawn), the INHIBITION is given as -16.9%.
Regarding `CNC(=O)C1Cn2ccnc2C2(CCN(Cc3nccs3)CC2)O1` (stereo not drawn), the INHIBITION stood at 55.5%.
Take `Cc1nccn1-c1ccc(CNS(=O)(=O)N2CCCCC2C)cn1` (stereo not drawn): the INHIBITION was 43.9%.
Consider `Cc1nn(C)c(C)c1-c1cc(-c2cnn(C)c2C2CC2)c(C#N)c(N)n1`, for which the INHIBITION turned out to be 34.5%.
On to `Cc1nn(C)c2cnn(CC(=O)NCc3ccc(F)cc3)c12`, for which the INHIBITION was 44.9%.
As to `c1csc(CN2CCCC3(COCCN(Cc4c[nH]nn4)C3)C2)c1` (stereo not drawn), the INHIBITION amounted to 31.7%.
As to `CC(NC(=O)CCn1cccn1)c1cn(-c2ccccc2)nn1` (stereo not drawn), the INHIBITION stood at -15.5%.
Turning to `OCCNc1nccc(-c2c[nH]nc2-c2ccncc2)n1`, the INHIBITION is 41.2%.
Take `Cc1cc(N2CCCN(C(=O)CSCC3CC3)CC2)ccn1`: the INHIBITION is 37.6%.
With `O=C1CC(c2ccncc2)C2(CCN(CCO)CC2)N1` (stereo not drawn) the figure was 47.8%; with `CN(C)S(=O)(=O)N1CCCC(c2nccnc2-c2cccc(Cl)c2)C1` (stereo not drawn), 5.37%; with `CN(C)c1cc(C2CCCN(C(=O)Cn3cc(Cl)cn3)C2)ccn1` (stereo not drawn), 2.71%.
Consider `Cc1cc(C(F)(F)F)nc(CNC(=O)CCCN2CCCCC2)n1`, for which the INHIBITION came to 48%.
With `O=C(O)c1nc(SCc2ccccc2)ncc1Br`, the INHIBITION was 32.4%.
For `O=C(c1ccc(N2CCOCC2)nc1)N1CCCC(n2ccnc2)C1` (stereo not drawn), the INHIBITION is listed as 13.05%.
In the case of `c1ccc(N2CCN(Cc3cnc(C4CCCCO4)nc3)CC2)nc1` (stereo not drawn), the INHIBITION is 51.7%.
Regarding `Cc1n[nH]c(C)c1CCC(=O)N1CCc2c(nc[nH]c2=O)C1`, the INHIBITION worked out at 10.7%.
Turning to `O=C(Cc1ccc(F)cc1)N1CCn2cc(Cn3cccn3)nc2C1`, the INHIBITION is recorded as 51.2%.
As for `Cn1cc(N2C[C@@H]3CN(CC4CCOCC4)C[C@@H]3C2=O)cn1`, the INHIBITION is 68.4%.
Take `CCSc1nnc(CCNC(=O)OC(C)(C)C)o1`: the INHIBITION is reported as -17.3%.
In the case of `N#Cc1ccsc1NC(=O)CN1CCn2c(nnc2C2CC2)C1` it was 23.4%; in that of `Cn1nc(N2CCCC(C(=O)Nc3nc4ccccc4[nH]3)C2)ccc1=O` (stereo not drawn), 51%; in that of `Cc1nn(CCCNC(=O)C2CCN(S(C)(=O)=O)CC2)c(Cl)c1Cl`, 14.8%.
For the compound `CCOCCN1Cc2cnn(C)c2C(COCC)C1` (stereo not drawn), the INHIBITION was 42.7%.
Turning to `Cn1ccnc1C(NCc1ccccc1)c1ccc(F)cc1` (stereo not drawn), the INHIBITION is reported as 32.9%.
For `Cc1nc(N2CCCC2)ncc1-c1cc(O)nc(N2CCN(C)CC2)n1`, the INHIBITION was 20.1%.
`CSCCC(=O)N1CCCC(c2ncc[nH]2)C1` (stereo not drawn): the INHIBITION is recorded as -8.66%.
For the compound `O=C(NCc1cccnc1)Nc1cc(C(F)(F)F)c[nH]c1=O`, the INHIBITION came out at -5.77%.
With `COCCOc1cccc(C(=O)N2CCCC(n3ccnc3C)C2)c1` (stereo not drawn) the figure was 44.3%; with `CCCc1noc(C(C)N2CC(n3cccn3)C2)n1` (stereo not drawn), 8.77%; with `COCCN(Cc1ccc(F)cc1Cl)C(=O)c1csnn1`, 39.5%.
For `O=C1CC(C(=O)NCc2ccccc2Oc2ccccc2F)CCN1` (stereo not drawn), the INHIBITION is given as 8.38%.
As for `Cc1cccc(-c2cc(C(=O)O)sn2)c1`, the INHIBITION is on record as -12.1%.
For `CCN(Cc1cccs1)C(=O)c1ccc(=O)n(C)c1`, the INHIBITION is listed as 28.7%.
`CCn1nc(C)c(CN(CCOC)C(=O)c2ccc(=O)[nH]n2)c1C`: the INHIBITION was found to be -65%.
With `CC(=O)c1cccc(OCCCC(=O)N(C)Cc2cnn(C)c2)c1`, the INHIBITION is given as 82.2%.
As for `Cc1ccc(C(=O)NCCN2CCOCC2)cc1N(C)S(C)(=O)=O`, the INHIBITION was 55.5%.
Take `CN1CCN(Cc2c(-c3ccco3)[nH]c3ncccc23)CC1`: the INHIBITION is -0.371%.
As to `Cc1noc(CNC(=O)NCC2(C)CCCc3ccccc32)n1` (stereo not drawn), the INHIBITION was 6.29%.
With `CC(C)c1nn2c(-c3cnn(C)c3)nnc2s1` the figure was -14.2%; with `CCCSCC(=O)Nc1ncn(CC(=O)NCc2ccccc2)n1`, 12.2%; with `CC(=O)Nc1nc(C(=O)Nc2ccc(N3CCCCC3)nc2)cs1`, 78.1%.
For `O=C(C1CCCCC1)N1CCC2(CC1)CNCc1ccccc12`, the INHIBITION was found to be 61.5%.
Regarding `CCc1nc(C)c(CN2CCN(c3ncnc4c(C)csc34)CC2)[nH]1`, the INHIBITION stood at 4.35%.
`CC(C)NC(=O)[C@H]1C[C@@H]2[C@@H](C1)OCCN2Cc1cnn(C)c1`: the INHIBITION is reported as -4.56%.
In the case of `Cc1nc(CN2CCC(c3ccnn3CCO)CC2)oc1C`, the INHIBITION was determined as -12.2%.
